Assay outcomes: PubChem, National Center for Advancing Translational Sciences (NCATS)
HCMV inh = qHTS Assay for inhibitors of the human cytomegalovirus (HCMV). 4.5% of 410,000 active. activity change, negative = inhibition, % at 57.5 µM. AID 1259415, 2018. HFF cells, HCMV-luciferase reporter, 72 h; stronger effect = lower value; in the data active = activity change below about -60%; inconclusive = no clear call, values can overlap the other calls; inactive = above about -39%
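HFF cells seeded 16 h at 37C, treated with compounds, infected with luciferase-reporter HCMV at MOI 1 PFU/cell; luciferase read at 72 h post infection, normalized to buffer-only and Salinomycin controls.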
HCV inh = qHTS Assay for Inhibitors of Hepatitis C Virus (HCV) | Huh7.5.1 HCVcc-Cre infection, luciferase reporter, 44 h | Potency, µM (top dose mostly 41.8 µM), for inactives: at the top dose activity change, negative = inhibition, usual class: inhibitors | 3.4% of 340,000 active; also: potency is read from the fitted curve at half-maximal effect
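Whole-lifecycle infectious HCVcc-Cre system; cells 1,000/well, compound then virus (~0.5 moi) added 4 h after plating, 44 h culture. Luciferase read 15 sec following 15 min substrate incubation, room temp.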
Pf growth 96h = Primary qHTS for delayed death inhibitors of the malarial parasite plastid, 96 hour incubation. AID 504834, 2011. P. falciparum luciferase reporter growth, 96 h. 6.9% of 320,000 active. Potency, µM (doses to about 28.7 µM), without a hit: at the highest dose activity change, negative = inhibition, usual class: inhibitors; also: potency is read from the fitted curve at half-maximal effect
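P. falciparum expressing integrated firefly luciferase, in erythrocytes at 2% hematocrit, 0.05% parasitemia, incubated with compounds 96 h at 37 C, 5% CO2. Growth inhibition read as loss of luminescence; two-generation exposure targets delayed-death apicoplast inhibitors.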
LASV entry inh = qHTS for Inhibitors of binding or entry into cells for Lassa Virus | Lassa virus pseudotype entry inhibition, cell reporter | Potency, µM (titrated, usually from 37.9 µM), without a hit: at the top dose activity change, negative = inhibition, most hits filed as inhibitors | 1.2% of 300,000 active | AID 540256, 2011; calls by dose curve; tested in HEK293 cells; also: potency is read from the fitted curve at half-maximal effect; nearly all actives have a fitted effect of over 50% in size
Marburg entry inh = qHTS for inhibitors of binding or entry into cells for Marburg Virus; Potency, µM (highest dose often 37.8 µM), inactives show at the top dose activity change, negative = inhibition, most hits filed as inhibitors; Marburg virus pseudotyped entry inhibition, cell reporter; AID 540276, 2011; 1.8% of 300,000 active; calls by dose curve; tested in HEK293 cells; also: potency is read from the fitted curve at half-maximal effect
Pf growth 48h = Primary qHTS for delayed death inhibitors of the malarial parasite plastid, 48 hour incubation. P. falciparum luciferase growth in erythrocytes, 48 h. AID 504832, 2011. Potency, µM (doses to about 28.7 µM), for the others: top-dose activity change, negative = inhibition, hits mostly inhibitors. 5.9% of 310,000 active; also: potency is read from the fitted curve at half-maximal effect
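Parasite viability was followed by luminescence of a genomically integrated firefly luciferase. Cultures held 0.1% parasitemia at 2% hematocrit (final), incubated under 5% CO2 at 37 C.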
Starred values were filed as active, the others as inactive; ? = inconclusive; . = no result shown; [ ] = another dose, or the depositor's remark. Sampled rows, rich in hits. Any-hit rate of the full collection: about 14%. Unless noted, calls follow the shape of the dose curve; as a rule, active = well fitted inhibition curve with a large enough effect; inconclusive = small, poorly fitted or top-dose-only effect, or another doubt; inactive = no such curve, though single readings can be large or run the other way. % is scaled to controls: 0 for no effect and ±100 for the full control effect.

SMILES	HCMV inh	HCV inh	Pf growth 96h	LASV entry inh	Marburg entry inh	Pf growth 48h
Cc1ccc(S(=O)(=O)N2CCCc3nc(-c4ccc(F)cc4)ccc32)cc1	47	.	.	.	.	.
CCCCNC(=O)c1nc2cc(C)c(C)cc2nc1-c1ccccc1	17	.	.	.	.	.
COc1ccc2c3c(n(C)c2c1)[C@@H](CO)N(C(=O)Cc1ccccn1)CC31CCN(C)CC1	0	.	.	.	.	.
CCc1nn(C(C)C(=O)N2CCN(c3ccc(OC)cc3)CC2)c(=O)c2cc3occc3n12 (stereo not drawn)	-38	?	?	.	.	8%
O=C(NC(=S)Nc1cnc2ccccc2c1)c1ccccc1	-13	14%	48%	.	.	112%
COc1cc(OC)c(S(=O)(=O)Nc2ccccc2N2CCCCC2)cc1NC(C)=O	38	0%	9.3µM*	.	.	9.3µM*
CC(=O)NC(c1ccc(C)cc1)c1cc(Cl)c2cccnc2c1O (stereo not drawn)	-102*	5.6µM*	29%	?	2.8µM*	?
Cc1c(Cl)cccc1NC(=O)CCS(=O)(=O)c1cccc2nsnc12	-12	.	.	-18%[46.1 µM]	8%[46.1 µM]	.
CCOC(=O)c1c(CSc2ccccc2)n(C)c2cc(Br)c(OC)c(O)c12	-12	?	?	.	.	?
O=C(C1=C[C@@H](c2coc3ccccc3c2=O)C[C@@H](OCCCCO)O1)N1CCN(Cc2ccc3c(c2)OCO3)CC1	-11	-3%	3.3µM*	.	.	?
CCCCN(CCCC)C(=O)c1c[nH]c2ccc(S(=O)(=O)Nc3cccc(Cl)c3C)cc2c1=O	2	.	28%	-4%[46.1 µM]	.	8%
CCN1C(=O)c2ccccc2S(=O)c2ccc(C(=O)N3CCN(c4cccc(C)c4)C(C)C3)cc21 (stereo not drawn)	-27	.	.	?	-5%[46.1 µM]	.
CCn1nc(C)c(C(=O)Nc2cc(Oc3cc(C)cc(C)c3)cc([N+](=O)[O-])c2)c1C	-31	?	12µM*	?	?	?
CCCCOc1ccc(CSCCN=C(N)N)cc1	-62*	?	42%	?	?	?
CSc1ccc(C(=O)C2CCCN(C(=O)CCc3c(C)nn(C)c3C)C2)cc1 (stereo not drawn)	-63*	?	.	?	?	.
COC(=O)c1ccc(CSc2nc3ccccc3c(=O)n2CC(C)C)o1	22	?	?	2%	1%	-22%
COCCn1c(C)cc(/C=C2/NC(=O)N(c3cccc(Cl)c3)C2=O)c1C	-66*	?	?	.	.	1%[5.75 µM]
COc1ccccc1-c1nnc(C2CCN(C(=O)c3ccccc3C)CC2)o1	-10	.	.	2%[46.1 µM]	?	.
CC(=O)Nc1ccc(NC(=S)NC(=O)C2CC2)cc1	38	22%	18%	-1%	5%	?
C(=C\c1ccccc1)/CN1CCN(c2ncnc3c2oc2ccccc23)CC1	-73*	?	-25%	-16%	?	-18%
COc1ccc(-c2noc(CSc3nnc(Cc4ccccc4)n3-c3ccccc3)n2)cc1OC	-21	.	.	6.3µM*	-22%[46.1 µM]	.
C=CCc1c(C)nc2nc(SCC(=O)Nc3ccc(OCC)cc3)nn2c1C	-5	.	.	-5%[46.1 µM]	.	.
CSc1ccc(CN2CCC2(C)C(=O)Nc2cccc(Oc3ccccc3)c2)cc1 (stereo not drawn)	-24	.	.	.	.	.
CS(=O)(=O)c1ncc(Cl)c(C(=O)N2CCN(c3cccc(Cl)c3)CC2)n1	-101*	.	.	?	?	.
